Only some compounds are listed: those with a hit (about 0.69% of all), similar ones and a draw of the others.
phage Ecoli inh – growth loss of phage-infected E. coli, primary screen, RecBCD inhibitor project, absorbance, with phage, HTS; 360,000 tested, 0.26% active; inhibition, % at 11.9 µM; AID 651602, 2012; in the data active means inhibition above about 11%
E coli growth-1 – E. coli growth inhibition, primary screen, OD600 | Escherichia coli growth, 23 h; active compounds read low | OD600 absorbance (test concentration not listed) | 330,000 tested, 0.21% active;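 active means OD600 absorbance below the run mean of sample wells minus 3.6 SD, in any replicate, cut at about 0.56 in these data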
PfHsp90 set2 – growth inhibition of PfHsp90-expressing yeast, primary screen, antimalarial PfHsp90 inhibitor project, S. cerevisiae, BacTiter-Glo luminescence, single point, set 2. AID 504621, 2011. BacTiter-Glo ATP, 48 h; yeast lacking PDR1 and PDR3 efflux regulators. inhibition, % at 9.4 µM. 310,000 tested, 0.32% active;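 active means every replicate shows inhibition above about 80%, whatever the replicate mean, limit read from the data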
Tat export inh – E. coli Tat export inhibitors, primary screen, MC4100, TorA-mCherry reporter, fluorescence, single point; inhibition, % at 10 µM; 340,000 tested, 0.036% active;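 active means mean replicate inhibition at least 50% and at least half of replicates individually reaching 50%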;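 further: exported cargo escapes ClpAP degradation while cytoplasmic cargo is degraded and loses fluorescence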
E coli growth-2 – E. coli V3065 growth inhibition, primary screen, counter-screen for AddAB inhibitor project, absorbance, OD600; 18 h; inhibition, % at 11.9 µM; 330,000 tested, 0.27% active; AID 449728, 2010;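 active means inhibition above the campaign's mean inhibition across all tested compounds plus 3 SD, cut at about 9.9% in these data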;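 further: uninfected addAB+ strain grown without phage in ampicillin broth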
AddAB inh – growth inhibition of E. coli expressing H. pylori AddAB, primary screen, AddAB inhibitor project, absorbance. AID 435030, 2010. inhibition, % at 11.9 µM. 330,000 tested, 0.29% active; in the data active means inhibition above about 12%
Numbers stand for hits; . = inactive; ? = inconclusive; / = no result given.

SMILES	phage Ecoli inh	E coli growth-1	PfHsp90 set2	Tat export inh	E coli growth-2	AddAB inh
CCOC(=O)C1=C(CC)Nc2ccccc2N=C1NC(=O)Nc1ccc(Cl)c(Cl)c1	.	.	104	.	.	.
CCOC(=O)c1sc(NC(=O)Nc2ccccc2)cc1C	.	0.53	.	.	.	.
CC(=O)c1ccc(N=Nc2ccc(C)cc2)cc1	.	.	.	.	/	/
O=[N+]([O-])c1ccc(Sc2cccc[n+]2[O-])c2nonc12	60	0.086	97	139	/	/
O=S(=O)(Nc1nc2ccccc2nc1N1CCN(c2ccccn2)CC1)c1ccc(Cl)cc1	.	.	104	.	/	/
O=C1CSC(=S)N1/N=C/c1ccc2c(c1)OCCO2	.	/	.	.	9.9	.
Cc1cc(C=Nn2cnnc2)c(C)n1-c1ccc2c(c1)OCO2	/	.	/	/	/	/
Cc1cc(C2CCCCC2)n(O)c(=O)c1	.	/	109	.	.	.
CCCCCCC(=O)N(O)C1CC(=O)N(c2ccc(F)cc2)C1=O (configuration not stated)	.	.	109	.	.	.
CCCCCCCCCCCCCCCC[n+]1ccc(/C=N/O)cc1	.	/	106	.	.	.
CC1CC[C@]2(C(=O)O)CC[C@]3(C)C(=CCC4[C@@]5(C)CCC(O)C(C)(C)C5CC[C@]43C)C2C1C (some centres not stated)	/	.	/	/	/	/
CC(=O)Oc1ccc(C(=O)Cc2ccccn2)c(O)c1	.	.	.	56	.	.
CCn1cc(C(=O)N[C@@H](C)C(=O)NCCCO)c(=O)c2cc3c(cc21)OCO3	.	.	.	.	/	/
c1ccc(-c2c(-c3ccccc3)n(Cc3ccco3)c3ncnc(NCCCn4ccnc4)c23)cc1	.	.	104	.	.	.
O=C(COC(=O)C1CCN(S(=O)(=O)c2ccc3c(c2)OCCO3)CC1)NC1CCCCC1	.	.	.	.	.	.
CCOc1cccc(N2C(=O)CC(N(CCc3ccc(OC)c(OC)c3)C(=O)CC)C2=O)c1 (configuration not stated)	.	.	.	.	.	.
CCN1C(=O)C2C(c3ccc(SC4CCCCC4)c(OC)c3)N3CCCC[C@@]3(C(=O)OC)C2C1=O (some centres not stated)	/	.	/	/	/	/
S=c1[nH]nc(COc2ccccc2)n1N=Cc1ccccc1Br	/	.	/	/	/	/
O=C(NCc1ccccc1)c1cc(S(=O)(=O)N2CCCCC2)ccc1N1CCOCC1	.	0.44	/	.	.	.
CCN(CC)c1ccc(N=Cc2ccc([N+](=O)[O-])o2)cc1	.	0.15	.	.	.	.
O=C(Nc1cccc(C(F)(F)F)c1)Oc1ccc(Cl)c2cccnc12	.	/	124	.	.	.
CCC(Cc1ccccc1)=NNC(=O)c1cc([N+](=O)[O-])cc([N+](=O)[O-])c1	/	.	/	/	/	/
Cc1ccc(N2C(=O)C3C4C=CC(CNC(=S)Nc5ccc(F)cc5)(O4)C3C2=O)cc1 (configuration not stated)	.	.	103	.	.	.
Cc1ncc([N+](=O)[O-])n1CCOC(=O)c1ccccc1	.	.	.	.	.	.
CC(O)CCC(C)OC1OC(C)C(O)CC1O (configuration not stated)	/	.	/	/	/	/
SMILES	phage Ecoli inh	E coli growth-1	PfHsp90 set2	Tat export inh	E coli growth-2	AddAB inh
CNS(=O)(=O)c1cccc(C(=O)OCC(=O)Nc2cc(F)ccc2F)c1	.	.	.	.	11	.
CCCCCCCCCCCCCCCC[n+]1cccc(C(=O)N(CC)CC)c1	.	0.43	107	?	.	.
Cn1ncc2c(ON=C(N)c3ccc(C(C)(C)C)cc3)ncnc21	/	.	/	/	/	/
COc1cccc(/C=N/Nc2ccc([N+](=O)[O-])cc2)c1O	.	/	.	.	.	.
COC(CC1OC1C(=O)C(C)OCc1ccccc1)OC (configuration not stated)	/	.	/	/	/	/
CCOC(=O)C1=C(N)N2C(=O)C(C)SC2=C(C(=O)OC)C1c1ccccc1OC (configuration not stated)	.	.	133	.	.	.
O=c1cc2oc3cc(O)c(O)cc3c(-c3ccccc3O)c-2cc1O	/	.	.	.	/	/
COc1ccc(Cl)cc1NC(=O)COC(=O)C=Cc1c(C)nn(C2CCS(=O)(=O)C2)c1Cl (configuration not stated)	/	.	/	/	/	/
O=C(CON=Cc1ccc(OC(F)F)cc1)NCc1ccco1	/	.	/	/	/	/
O=C(Nc1cccs1)Nc1ccc(Br)cc1F	.	0.49	.	.	.	.
CCC(C)Cc1cn(C(CCCCN)C(=O)NCCCCCCCCCCC(=O)N2CCNCC2)nn1 (configuration not stated)	/	.	/	/	/	/
COc1ccc(O)c(C=NNC(=O)CCn2nnc3ccccc32)c1	/	.	/	/	/	/
O=[N+]([O-])c1ccc(S(=O)(=O)c2cccc(C(F)(F)F)c2)nc1	/	.	81	.	.	.
CCCCCc1ccc(OCCC[n+]2ccccc2)c(CCCCC)c1	.	.	.	.	.	.
CC(C)COC(=O)NCC12C=CC(O1)C1C(=O)N(c3ccc(Cl)cc3)C(=O)C12 (configuration not stated)	.	.	/	.	.	.
COc1ccc(Nc2cnn(-c3nc4ccccc4s3)c(=O)c2Cl)cc1	.	.	96	.	.	.
Cc1ccc(S(=O)(=O)N2C(c3cccs3)CC=C(C(=O)O)C2c2ccccc2)cc1 (configuration not stated)	/	.	/	/	/	/
O=C(NN=Cc1ccc2ccccc2c1)c1ccc(COc2ccc3c(c2)CCC3)o1	/	.	/	/	/	/
COc1ccc(/C=N\NC(=S)SCN2C(=O)C3CCC(C)(C2=O)C3(C)C)cc1 (configuration not stated)	.	/	.	.	11	.
O=C(NN=Cc1ccccc1)c1ccc(N2CCCC2=O)cc1	/	.	/	/	/	/
CCCC(=O)NC(c1ccc(OC)cc1)c1c(O)ccc2ccccc12 (configuration not stated)	.	.	.	.	.	.
COc1ccc(C2C=CCN(CC(C)C)CC(=O)N2Cc2ccc(F)cc2)cc1 (configuration not stated)	/	.	/	/	/	/
O=C1CS/C(=N/N=Cc2c[nH]c3ccccc23)N1	/	.	/	/	/	/
NC(N)=NN=Cc1ccc(OCc2ccc(Cl)cc2)cc1	/	0.045	/	/	/	/
CC(C)N1CCN(c2ccc(OCC3CO[C@](Cn4cncn4)(c4ccc(Cl)cc4Cl)O3)cc2)CC1 (some centres not stated)	/	.	/	/	/	/
c1ccc2c(c1)CC/C2=N/Nc1nc2ccccc2[nH]1	.	/	.	.	.	.
Cc1ccc(/C=C2/NC(=O)N(Cc3ccc(Br)cc3)C2=O)o1	.	.	109	.	.	.
O=C(C#Cc1ccccc1)c1ccco1	.	/	104	.	.	.
CC(=NNc1nc2ccc(Cl)cc2o1)c1ccccc1	/	.	/	/	/	/
Cc1nnsc1C(=O)NNc1c(Cl)cccc1Cl	.	0.48	.	.	.	.
